HPGD block = HPGD (human) dehydrogenase inhibition; P15428; purified HPGD, NADH fluorescence kinetic, PGE2 substrate; Potency, µM, for inactives: at the highest dose activity change, negative = inhibition, usual class: inhibitors; actives 4.3% (n = 150,000); further: potency means the concentration at half of the fitted maximal effect
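20 nM HPGD preincubated 15 min at room temperature with compound in 50 mM Tris-HCl pH 8, 0.01% Tween 20. Started with 1 mM NAD+ and 30 uM prostaglandin E2; NADH fluorescence (360/450 nm) read 5 times over 30-s intervals, last minus first.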
PNC assembly inh = perinucleolar compartment assembly inhibition. PC3M PTB-GFP, PNC prevalence imaging, 16 h; stronger effect = lower value. activity change (PNC), negative = inhibition, % at 10 µM. actives 3.1% (n = 140,000). AID 2417;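 active means readout at or below -70, meaning at least 70% loss of cells showing the perinucleolar compartment, a nuclear body marking cancer cells; inconclusive means readout between -30 and a set limit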;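 further: plate controls were DMSO wells for no effect and camptothecin positive control wells for full effect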
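Read-out is percentage of cells bearing a perinucleolar compartment, from automated 20x imaging of fixed, Hoechst-stained PC3M PTB-GFP cells. Cells were seeded 4 h, then exposed 16 h to compound (23 nl of library stock) in duplicate plates.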
ALDH1A1 inh = ALDH1A1 (human) enzyme inhibition. P00352. Purified ALDH1A1, NADH fluorescence, propionaldehyde substrate. Potency, µM (series often up to 75.3 µM), for inactives: at the top dose activity, negative = inhibition, actives largely listed as inhibitors. actives 7.3% (n = 220,000). AID 1030;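 further: potency means the concentration at half of the fitted maximal effect; plate controls were no enzyme wells and a reference inhibitor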
Target sequence (P00352 whole entry, looked up): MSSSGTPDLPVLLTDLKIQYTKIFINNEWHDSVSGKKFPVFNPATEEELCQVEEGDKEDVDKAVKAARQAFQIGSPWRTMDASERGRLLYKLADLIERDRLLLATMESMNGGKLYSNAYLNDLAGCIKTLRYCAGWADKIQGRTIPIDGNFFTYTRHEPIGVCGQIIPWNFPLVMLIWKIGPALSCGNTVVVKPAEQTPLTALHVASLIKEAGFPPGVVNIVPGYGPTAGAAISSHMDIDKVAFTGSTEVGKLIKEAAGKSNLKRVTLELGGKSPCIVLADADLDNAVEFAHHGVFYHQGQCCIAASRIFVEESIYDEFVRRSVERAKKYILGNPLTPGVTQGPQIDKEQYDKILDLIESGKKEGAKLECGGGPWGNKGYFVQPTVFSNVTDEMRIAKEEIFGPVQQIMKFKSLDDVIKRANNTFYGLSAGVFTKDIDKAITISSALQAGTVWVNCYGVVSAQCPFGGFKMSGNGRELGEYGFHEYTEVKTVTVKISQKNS
* = called active by the depositor; ? = inconclusive; · = no result given; [ ] = remark or other dose. Shown are actives, neighbours in structure and some others; about 11% of the full set was active somewhere. Unless noted, the call rests on the fitted dose curve; in most records, active means well fitted inhibition curve with a large enough effect (not every such curve was filed as active); inconclusive means small, poorly fitted or top-dose-only effect, or another doubt; inactive means no such curve, though single readings can be large or run the other way. Unless noted, on the % scale 0 is the no-effect control and ±100 the full control effect.

SMILES	HPGD block	PNC assembly inh	ALDH1A1 inh
COc1cc(S(=O)(=O)Nc2cccc(C)c2)ccc1NC(=O)c1cccnc1	-8%	47	-17%
O=[N+]([O-])c1cc(/C=N/N/C(=N/c2ccccn2)c2ccccn2)ccc1O	·	·	-5%
CC1CCCCC1NC(=O)c1ccc(S(=O)(=O)N2CCCC2)cc1 (stereo unspecified)	0%	12	?
O=C(Nc1ccc(N2CCCC2)cc1)c1ccccc1F	-9%	27	?
O=C(NCc1ccco1)Nc1ccccc1Cl	?	17	4%
O=C(CSc1nnnn1-c1ccccc1)Nc1ccc(Cl)cn1	-3%	?	2.2µM*
N#CCc1nc(CSc2nc3ccccc3s2)cs1	25µM*	12	?
CC(C)c1ccc(OCc2nc(-c3ccccn3)no2)c(Br)c1	?	-1	-9%
Cc1nnc(N/N=C/c2ccco2)n1N	·	·	8%
C=CCc1ccc(OCc2ccc(C(=O)OC)o2)c(OC)c1	-21%	4	-1%
Nc1nc(SCC(=O)Nc2cccc(Oc3ccccc3)c2)n[nH]1	-16%	-17	?
CC1Cc2cccc3c(O)c(C(=O)c4nn[nH]n4)c(=O)n1c23 (stereo unspecified)	4%	?	?
O=C(O)CCC(=O)Nc1ccccc1C(=O)N1CCN(c2ccc(Cl)cc2)CC1	·	·	6%
O=C(c1cnccn1)N1CCC2(CCCN(Cc3ccncc3)C2)CC1	-7%	·	-3%
Cc1cc(Cl)ccc1OCC(=O)Nc1ccccc1CO	-4%	-23	5%
CCC(C)NC(=O)/C(=C/c1ccco1)c1ccccc1 (stereo unspecified)	25µM*	-3	?
CCOC(=O)C1C(=O)C=C(c2ccc(C)cc2)CC1c1ccccc1 (stereo unspecified)	·	·	-10%
O=C(Nc1cc(Cl)ccc1O)c1cc2n(n1)C(C(F)(F)F)CC(c1ccc3c(c1)OCO3)N2 (stereo unspecified)	-9%	-84*	-8%
CS(=O)(=O)N1CCC2(CCCN(C(c3ccccc3)c3ccccc3)C2)CC1	1%	·	12%
Cc1cccc(C(CC(=O)N2CCCC2)c2ccccc2)c1O (stereo unspecified)	11µM*	37	-1%
CC1=NC(C)(C)Cc2cc(C)c(C)cc21	·	·	16%
Cc1cc(=O)n(CC(=O)O)c2ccccc12	·	·	-6%
CC(=O)c1ccc(-n2c(SCC(=O)c3c[nH]c4ccccc34)nc3ccccc3c2=O)cc1	28µM*	?	17%
CCOc1ccc(S(=O)(=O)NN=C2CCN(C(C)=O)CC2)cc1	·	·	7.9µM*
S=c1nc(-c2ccccc2Cl)n(Cc2cccnc2)c2c1CCCC2	-4%	-88*	6%
SMILES	HPGD block	PNC assembly inh	ALDH1A1 inh
O=C(NC1CCSC1=O)c1ccccc1 (stereo unspecified)	-2%	56	16%
COC(=O)c1sccc1-n1cccc1C(=O)C(=O)N1CCOCC1	·	·	3%
Cc1ccc(S(=O)(=O)NCCC(=O)NCc2ccc3c(c2)OCO3)cc1C	-3%	-10	7.9µM*
NNC(=O)c1csc(-c2cccc(C(F)(F)F)c2)n1	·	·	4.5µM*
CCOc1ccc(N2C(=O)CC(N(CCc3ccc(OC)cc3)C(=O)/C=C/C(=O)O)C2=O)cc1 (stereo unspecified)	·	·	-5%
CCN1c2ccccc2NC2C1C(C(C)=O)C(=O)N2c1ccc(Cl)cc1 (stereo unspecified)	-13%	-23	14µM*
CCn1c(C)nc2cc(C(=O)N=Nc3c(O)[nH]c4ccccc34)ccc21	-29%	-93*	-15%
O=C(CSc1nc2ccccc2c(=O)n1CCCO)NCc1ccccc1	-1%	11	-2%
CN(C)c1ccc(NC(=O)CSc2nc3c(c(=O)[nH]2)CCCC3)cc1	-12%	50	-13%
COc1ccc(C(CC(=O)NCC(OC)OC)NS(=O)(=O)c2ccc(Cl)cc2)cc1 (stereo unspecified)	·	·	1%
CCCOc1ccc2c3c(c(=O)oc2c1OCCC)CCCC3	?	-111*	?
CNc1nc(N/N=C/c2cc3c(cc2[N+](=O)[O-])OCO3)nc(Nc2ccccc2)n1	·	·	3%
O=C(O)CCSSCCC(=O)O	-5%	·	-6%
COc1ccc(C(CC(=O)N2CCCCC2)C(C)C)cc1 (stereo unspecified)	·	·	-3%
Cc1cc(C)c(NC(=O)c2ccc(CN3CCc4ccccc4C3)cc2)c(C)c1	0%	25	3%
Cc1cccc(C)c1NC(=O)CSc1nnc(-c2ccncc2)n1Cc1ccco1	-9%	2	17%
O=C(Nc1ccc(F)cc1)Nc1cc(S(=O)(=O)N2CCOCC2)ccc1N1CCCC1	·	·	4%
CN(C)c1cc[n+](CC(=O)N2c3ccccc3Sc3ccccc32)cc1	·	·	8%
COCC(=O)N1CCC2(CC1)CCN(c1ccccc1)CC2	1%	·	?
COC(CNC(=O)c1ccc(Cn2c(=S)[nH]c3cc4c(cc3c2=O)OCO4)cc1)OC	·	-3	-4%
